Rows were chosen to be rich in hits. Some 3.9% of all compounds tested hit in one or more screens of this group.
Vc quorum ag-1 = inducers of Vibrio cholerae quorum light production without autoinducers | V. cholerae BH1578 lux reporter, luminescence, 6 h | activation, % at 18.7 µM | actives 0.16% (n = 350,000) | AID 588436; in the data active = activation mostly above about 9.7%, no sharp cut-off
Mtb FBA inh = inhibitors of M. tuberculosis fructose-bisphosphate aldolase | P9WQA3 | purified M. tuberculosis FBA, fluorescence read-out | inhibition, % at 1 µM | actives 2.3% (n = 360,000) | AID 588726;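 note: 0% = vehicle and 100% = reference inhibitor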
Target sequence (P9WQA3 whole entry, looked up): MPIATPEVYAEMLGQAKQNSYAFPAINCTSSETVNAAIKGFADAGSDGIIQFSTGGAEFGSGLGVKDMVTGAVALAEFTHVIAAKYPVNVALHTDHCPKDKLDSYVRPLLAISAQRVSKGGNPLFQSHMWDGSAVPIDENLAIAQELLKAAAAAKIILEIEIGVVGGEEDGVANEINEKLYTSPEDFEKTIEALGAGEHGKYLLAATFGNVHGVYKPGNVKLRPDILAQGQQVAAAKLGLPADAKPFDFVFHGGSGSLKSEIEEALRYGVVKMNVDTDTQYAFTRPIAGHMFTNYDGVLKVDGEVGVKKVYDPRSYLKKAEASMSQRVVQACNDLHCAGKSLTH
SARS 3CLpro inh-1 = SARS-CoV 3CLpro protease inhibition; P0C6X7; recombinant SARS-CoV 3CLpro, quenched FRET peptide cleavage; inhibition, % at 6 µM; actives 0.14% (n = 290,000); in the data active = inhibition above about 12%
GDH-TPI counter-1 = counter-screen for M. tuberculosis FBA inhibitors: GDH-TPI coupled enzymes | GDH-TPI coupled enzyme counterscreen, NADH absorbance | inhibition, % at 4.8 µM | actives 1.2% (n = 360,000); in the data active = inhibition above about 30%;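 note: 0% = DMSO wells and 100% = wells lacking the enzyme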
PrPC surface inh = cell surface PrPC inhibition, primary TR-FRET screen. AID 720596. TR-FRET read-out. P04156. inhibition, % at 13.8 µM. actives 0.43% (n = 370,000); in the data active = inhibition above about 24%; note: 0% = median of the test wells and 100% = reference compound wells
SARS 3CLpro inh-2 = SARS 3CLpro inhibition, confirmation assay; shares compounds with SARS 3CLpro inh-1; QFRET protease activity assay; inhibition, % at 6 µM; actives 36% (n = 380); AID 1879; in the data active = inhibition above about 13%
Vc quorum ag-2 = inducers of V. cholerae quorum light production without autoinducers; shares compounds with Vc quorum ag-1; V. cholerae BH1578 lux reporter, luminescence, 6 h; activation, % at 50 µM; 620 tested, under 10 active; AID 602243; call rule not given here
Mtb FBA inh conf = Mtb FBA inhibition, confirmed; AID 651616; shares compounds with Mtb FBA inh; inhibition, % at 1 µM; purified M. tuberculosis FBA, fluorescence read-out; actives 78% (n = 5,600);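 note: 0% = vehicle wells and 100% = reference inhibitor wells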
GDH-TPI counter-2 = counter-screen for M. tuberculosis FBA inhibitors: GDH-TPI coupled enzyme inhibition | shares compounds with Mtb FBA inh | GDH-TPI coupled enzyme counterscreen, fluorescence | inhibition, % at 1 µM | actives 81% (n = 5,600) | AID 652141; in the data active = inhibition above about 10%
Numbers without * were called inactive; i = inactive; · = not tested or not shown. Cut-off read from the data, not from the text of the source, unless noted: active = inhibition above about 27%; inactive = the rest.

SMILES | Vc quorum ag-1 | Mtb FBA inh | SARS 3CLpro inh-1 | GDH-TPI counter-1 | PrPC surface inh | others
COc1ccccc1-n1c(C)c(C(=O)O)c2cc(OC)c3ccccc3c21 | -1.2 | 27.1* | 13.7* | 1.4 | -3.5 | SARS 3CLpro inh-2=9.8;Mtb FBA inh conf=87.3*;GDH-TPI counter-2=81.8*
COc1ccc(NC(=O)C(C)N2C(=O)C3CC=C(Cl)CC3C2=O)cc1 (stereo unspecified) | -3.6 | 0.9 | 0.1 | 0.3 | 6.4
Cc1ccc(C)c(OCCC(=O)OCC(=O)NC2CC2)c1 | 26.8 | -0.2 | · | -1.4 | -3.3 | Vc quorum ag-2=0.0
Cc1cc2oc(=O)cc(-c3ccccc3)c2c(C)c1-c1ccc(C#N)cc1 | 11.9 | 0.5 | · | 3.6 | -2.0 | Vc quorum ag-2=0.2
Cc1cc(C)c(S(C)(=O)=O)c(Oc2cccc(Cl)c2)n1 | -0.3 | 3.3 | -1.6 | 2.0 | 1.9
COc1ccc(CC(=O)N/N=C\c2cc(Br)c(O)c(Br)c2)cc1 | i | 4.3 | 0.7 | 28.4 | 1.5
COc1ccc(N2CCN(S(=O)(=O)CCNC(=O)/C=C/c3ccccc3)CC2)cc1 | -0.7 | -0.7 | · | 3.6 | -9.7
Cc1cccc(-n2nc(C)c3c(C(=O)O)cc(-c4cccs4)nc32)c1 | -0.3 | 61.7* | 12.7* | 18.1 | 8.7 | SARS 3CLpro inh-2=7.9;Mtb FBA inh conf=149.2*;GDH-TPI counter-2=134.7*
Cc1cc(C(=O)COC(=O)c2ccc(CO)cc2)c(C)n1CC1COc2ccccc2O1 (stereo unspecified) | 0.8 | 2.1 | 3.6 | -3.1 | -8.0
COc1ccc(-c2n[nH]c(C(F)(F)F)c2-c2cc3ccccc3o2)c(O)c1 | -4.5 | 10.6 | 13.9* | 9.4 | 5.7 | SARS 3CLpro inh-2=9.2
CCc1sc(N(C(=O)Cc2ccccc2)c2cccc(F)c2)nc1-c1ccc(C)cc1 | 12.5 | 2.7 | 0.3 | 13.5 | 6.1 | Vc quorum ag-2=-0.2
COc1ccc2nc(SC(C)C(=O)NCC(=O)Nc3ccc(F)c(F)c3F)[nH]c2c1 (stereo unspecified) | 14.3 | -6.0 | · | 9.1 | 7.4 | Vc quorum ag-2=0.0
CCOC(=O)c1cnc(-n2nc(C)cc2C)nc1N(C)C | 12.5 | 5.5 | -1.3 | 6.4 | -1.4 | Vc quorum ag-2=2.2
Cc1cc2c(cc1C)C(c1ccccc1F)CC(=O)N2 (stereo unspecified) | -0.1 | -0.7 | 12.6* | 5.4 | -0.2 | SARS 3CLpro inh-2=-1.9
COC(=O)c1cnn(-c2nc(-c3ccccc3)cs2)c1N | 70.0* | 2.1 | 1.3 | 12.7 | -7.2 | Vc quorum ag-2=-0.2
Oc1c(Br)cc(Br)cc1Br | -0.5 | 2.1 | · | -1.4 | 7.7
c1ccc(-c2ccc(CN3Cc4ccccc4-n4nncc4C3)cc2)cc1 | 249.0* | -1.8 | · | -1.9 | 8.0 | Vc quorum ag-2=397.4
FC(F)(F)c1ccccc1Cc1c(-c2cccc(Cl)c2)nc2c3ccccc3ccn12 | · | · | · | · | 11.6
Cc1cc(=O)oc2cc(NC(=O)Cc3ccccc3[N+](=O)[O-])ccc12 | -0.6 | 63.1* | 17.2* | 12.7 | 6.8 | SARS 3CLpro inh-2=13.1*;Mtb FBA inh conf=29.5*;GDH-TPI counter-2=18.6*
O=C(CCOc1ccccc1)Nc1ccnn1C1CCN(CCc2ccccc2)CC1 | -5.9 | 3.7 | -3.7 | 12.1 | -12.2
COc1cc(/C=C/C(=O)OCC(=O)N2CCC(C)CC2)ccc1O | -1.8 | 4.2 | · | 28.8 | 0.5
COC(=O)c1sc2ncccc2c1OCc1c(Cl)cccc1Cl | 14.3 | 3.4 | 5.5 | -2.6 | 5.0 | Vc quorum ag-2=0.6
Cc1ccc(C2C3=C(CC(C)(C)CC3=O)Nc3onc(C)c32)cc1 (stereo unspecified) | i | 46.1* | 14.9* | 5.4 | 6.6 | SARS 3CLpro inh-2=-3.5;Mtb FBA inh conf=2.6;GDH-TPI counter-2=-1.4
Cc1cc(NC(=O)c2cccc3ccccc23)cc(C)c1OCC(=O)N1CCOCC1 | i | 1.6 | 2.2 | 10.0 | -8.1
O=C(c1ccccc1)N1CCC(c2nc(-c3ccc(S(=O)(=O)N4CCOCC4)cc3)no2)CC1 | 6.6 | 1.0 | -1.3 | -0.3 | 6.1 | Vc quorum ag-2=0.7
CC1NC(=O)c2cc3ccccc3cc2-n2c1nc1ccccc1c2=O (stereo unspecified) | -0.4 | -2.3 | · | 10.3 | -1.3

Screens deposited in PubChem BioAssay by several laboratories.
